Records with an inconclusive call do not appear. Active and inactive are the calls of the source. Calls come from the whole dose curve.

This assay is described as follows: qHTS assay to identify small molecule agonists of the NFkB signaling pathway - cell viability counter screen (AID 1159515). Note: nearly all actives have a fitted effect of over 55% in size. As to conditions: NFkB-bla ME-180 viability, CellTiter-Glo luminescence, 5 h; series mostly up to 61 µM. The source says:
National Center for Advancing Translational Sciences [NCATS]
NIH Chemical Genomics Center [NCGC]
U.S. Environmental Protection Agency [EPA]
National Institutes of Environmental Health Sciences [NIEHS]
National Toxicology Program [NTP]
U.S. Food and Drug Administration [FDA]
Transcription factors and their stimulated target gene expression play pivotal roles across many cellular processes including responses to environmental stimuli. Proper regulation of associated pathways is critical to maintain cell health and function. Constitutive activation of transcription factor pathways has been implicated in tumors as it may block cellular functions such as apoptosis and lead to invasion and metastasis. One important transcription factor that stimulates gene expression in response to cytokines, UV radiation, and other stimuli is nuclear factor-kappa B (NFkB). To measure activation of the NFkB pathway, the CellSensor NFkB-bla ME-180 cell line (Life Technologies, Carlsbad, CA) that stably expresses beta-lactamase reporter gene under the regulation of a NF-kB response element was used. This assay allows measurement of the NFkB pathway activity induced by compounds in a ME-180 cell line. This system quantitates NF-kB activity using a FRET-based assay system where beta-lactamase expression disrupts FRET, allowing for fluorescent measurement of activity. This cell line has been used to screen the Tox21 10K compound library and to identify compounds that induce the NFkB pathway activity. The cytotoxicity of the Tox21 compound library against the NFkB-bla ME-180 cell line was tested in parallel by measuring cell viability using the CellTiter-Glo assay in the same wells.
Tox21 Assay Protocol Summary:
NFkB-bla ME-180 cells were dispensed at 2,000 cells/6 uL of assay medium per well into black wall/clear-bottom 1536-well plates using a Multidrop Combi (ThermoFisher Scientific, Waltham, MA) dispenser. After the assay plates were incubated at 37 C and 5% CO2 for an overnight, 23 nL of compounds dissolved in DMSO, positive controls or DMSO only was transferred to the assay plate by a Pintool station (Kalypsys, San Diego, CA). The assay plates were incubated at 37 C and 5% CO2 for 5 hr. One uL of LiveBLAzer B/G FRET substrate (Life Technologies) was added using a Flying Reagent Dispenser (Aurora Discovery, San Diego, CA) and the plates were incubated at room temperature for 1.5 hr. Fluorescence intensity (405 nm excitation, 460 nm and 530 nm emissions) was measured using an Envision plate reader (PerkinElmer, Shelton, CT). For cytotoxicity, 3 ul/well of CellTiter-Glo reagent was added into the assay plates using an FRD. After 30 min incubation at room temperature, the luminescence intensity was measured using a ViewLux plate reader (PerkinElmer).
Take `O=Nc1ccc(O)cc1`: the result was inactive.
In the case of `CC1(C)CC(N=C=O)CC(C)(CN=C=O)C1` (stereo not given), the result was inactive.
To `CC#C[C@]1(O)CC[C@H]2[C@@H]3CCC4=CC(=O)CCC4=C3[C@@H](c3ccc(N(C)C)cc3)C[C@@]21C` belongs “inactive”.
The value for `NCCNCCNCCNCCN` was “inactive”; that for `CN(CCOc1ccc(CC2SC(=O)NC2=O)cc1)c1ccccn1` (stereo not given) was “inactive”.
The value for `OCC1CCCO1` (stereo not given) was “inactive”; that for `c1ccc2ccccc2c1` was “inactive”.
With `O=c1c(-c2ccc(O)cc2)coc2cc(O)ccc12`, the compound was called inactive.
For `Oc1ccc2ccccc2c1N=Nc1ccccc1`, the call was inactive.
For the compound `CCCCCCCCCCC=CC1CC(=O)OC1=O` (stereo not given), the call was inactive.
The value for `S=c1nc[nH]c2nc[nH]c12` was “inactive”; that for `O=S(=O)(O)c1cc(S(=O)(=O)O)c2c(N=Nc3ccccc3)c(O)ccc2c1` was “inactive”.
To `COC(=O)c1ccccc1O` belongs “inactive”.
To `Cn1c([N+](=O)[O-])cnc1COC(N)=O` belongs “inactive”; to `CCCCCCCCC`, “inactive”; to `Cc1cc(O)c2c(c1)C(=O)c1cc(O)cc(O)c1C2=O`, “inactive”.
Take `Cc1cc(NS(=O)(=O)c2ccc(N)cc2)no1`: the call was inactive.
The value for `CCCCCCOC(C)=O` was “inactive”.
The value for `C=C(C#N)C(=O)OCC` was “inactive”; that for `O=C(Cl)c1c(Cl)c(Cl)c(C(=O)Cl)c(Cl)c1Cl` was “inactive”.
The value for `O=S(=O)(O)CCS` was “inactive”.
With `C=CC(=O)OCCCCCCCC(C)C`, the result was inactive.
With `CCCCCC/C=C/CCCCCCCC(=O)O`, the compound was called inactive.
The value for `O=[N+]([O-])c1cc(N(CCO)CCO)ccc1NCCO` was “inactive”; that for `NC(=O)NNc1ccccc1` was “inactive”; that for `CC(C)(C)C1CCC(O)CC1` (stereo not given) was “inactive”.
As for `O=S(=O)(Oc1ccc(Cl)cc1Cl)c1ccccc1`, the compound was classed as inactive.
The value for `CC1COc2ccccc2N1C(=O)C(Cl)Cl` (stereo not given) was “inactive”.
The value for `O=C1O[C@H](CO)[C@@H](O)[C@H](O)[C@H]1O` was “inactive”; that for `Nc1c(S(=O)(=O)O)cc(Br)c2c1C(=O)c1ccccc1C2=O` was “inactive”; that for `O=C(O)c1ccc([N+](=O)[O-])cc1` was “inactive”.
The value for `COC(=O)Nc1nc2ccc(Sc3ccccc3)cc2[nH]1` was “inactive”; that for `CC1Cc2ccccc2N1NC(=O)c1ccc(Cl)c(S(N)(=O)=O)c1` (stereo not given) was “inactive”.
`C=C1C2CCC(C2)C1(C)C` (stereo not given): the result was inactive.
To `CCCCC(CC)COC(C)=O` (stereo not given) belongs “inactive”; to `NCc1cccc(CN)c1`, “inactive”.
To `NS(=O)(=O)c1cc2c(cc1Cl)NC=NS2(=O)=O` belongs “inactive”; to `CCCCC(CC)COC(=O)/C=C\C(=O)OCC(CC)CCCC` (stereo not given), “inactive”.
The value for `CCC(C)C=O` (stereo not given) was “inactive”; that for `C=C1CC[C@H](O)CC1=C/C=C1\CCC[C@]2(C)[C@@H]([C@H](C)/C=C/[C@H](C)C(C)C)CC[C@@H]12` was “inactive”.

Values taken from PubChem BioAssay (Tox21).
